# Target: DNA 5-C-methyltransferase (murine, Friend erythroleukemia cells) (Mus musculus, UniProt P13864 P13864:1-1620)
# Experiment: same rate as unmethylated A
# Conditions: protein: extract; tags: 0.3 M NaCl nuclear extract, 100,000 x g supernatant; single approx. 190 kDa species forming covalent complexes; homodimer, no analogous stem-loop; ssDNA; 5mC at 7
# Chain of DNA 5-C-methyltransferase (murine, Friend erythroleukemia cells) (P13864 whole entry, one chain of several): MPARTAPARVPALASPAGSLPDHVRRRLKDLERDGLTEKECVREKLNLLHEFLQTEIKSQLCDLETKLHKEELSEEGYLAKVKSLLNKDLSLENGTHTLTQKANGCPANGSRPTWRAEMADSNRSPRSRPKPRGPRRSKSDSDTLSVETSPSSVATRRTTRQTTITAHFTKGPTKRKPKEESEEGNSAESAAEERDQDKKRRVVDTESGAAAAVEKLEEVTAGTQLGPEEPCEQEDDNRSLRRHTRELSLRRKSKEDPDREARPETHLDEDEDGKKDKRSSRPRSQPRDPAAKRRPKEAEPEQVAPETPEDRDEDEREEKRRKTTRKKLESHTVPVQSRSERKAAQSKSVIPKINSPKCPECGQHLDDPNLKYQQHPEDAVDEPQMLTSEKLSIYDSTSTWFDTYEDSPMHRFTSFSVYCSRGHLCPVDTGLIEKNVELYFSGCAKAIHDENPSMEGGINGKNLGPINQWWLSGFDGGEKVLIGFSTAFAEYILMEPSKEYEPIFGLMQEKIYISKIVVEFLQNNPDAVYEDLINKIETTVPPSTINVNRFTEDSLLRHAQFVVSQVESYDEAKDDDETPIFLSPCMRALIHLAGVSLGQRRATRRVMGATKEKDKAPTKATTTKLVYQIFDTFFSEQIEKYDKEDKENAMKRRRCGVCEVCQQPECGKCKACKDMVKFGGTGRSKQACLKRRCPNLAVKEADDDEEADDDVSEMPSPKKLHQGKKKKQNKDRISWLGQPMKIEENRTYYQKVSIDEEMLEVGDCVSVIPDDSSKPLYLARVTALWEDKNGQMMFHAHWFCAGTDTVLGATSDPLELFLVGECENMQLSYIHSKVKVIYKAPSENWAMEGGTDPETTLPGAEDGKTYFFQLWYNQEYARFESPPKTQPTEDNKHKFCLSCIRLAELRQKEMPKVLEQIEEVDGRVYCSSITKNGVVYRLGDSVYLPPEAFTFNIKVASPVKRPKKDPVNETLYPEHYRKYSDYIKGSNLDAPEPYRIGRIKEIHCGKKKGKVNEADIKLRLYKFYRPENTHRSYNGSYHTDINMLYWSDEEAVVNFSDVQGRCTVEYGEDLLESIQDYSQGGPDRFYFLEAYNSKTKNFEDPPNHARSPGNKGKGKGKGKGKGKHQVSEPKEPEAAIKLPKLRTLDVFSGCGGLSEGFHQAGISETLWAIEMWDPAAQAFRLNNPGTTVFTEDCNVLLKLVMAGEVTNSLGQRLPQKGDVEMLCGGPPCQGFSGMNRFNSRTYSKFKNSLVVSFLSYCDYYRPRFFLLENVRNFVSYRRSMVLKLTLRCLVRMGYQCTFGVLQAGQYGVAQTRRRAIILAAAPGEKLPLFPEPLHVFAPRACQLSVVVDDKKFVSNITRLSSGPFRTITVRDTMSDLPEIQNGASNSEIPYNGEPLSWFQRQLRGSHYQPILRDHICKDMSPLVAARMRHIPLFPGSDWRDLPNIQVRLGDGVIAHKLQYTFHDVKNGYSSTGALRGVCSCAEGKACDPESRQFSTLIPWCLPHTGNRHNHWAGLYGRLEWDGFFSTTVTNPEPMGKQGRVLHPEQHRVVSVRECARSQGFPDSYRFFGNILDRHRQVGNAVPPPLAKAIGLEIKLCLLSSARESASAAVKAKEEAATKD
sequence,measurement,value
ATTGCGCTACTCGGATCCGGCCAT,binding signal,1 relative to A

# Source: patent US5652105, “Substrate for detection of mammalian 5-C-DNA methyltransferase” (Health Research, Inc.)
